# Results filed as inconclusive are left out. A call without a number means that no potency is given here. The source made the active and inactive calls. Unless noted, calls come from the whole dose curve; as a rule, active = well fitted curve in the direction sought with a large enough effect; inconclusive = small, poorly fitted or top-dose-only effect, or another doubt; inactive = no such curve, though single readings can be large; an effect the other way counts as inactive or inconclusive.
# Tested on: not listed separately
# Assay: S16 Schwann cell PMP22 intronic element beta-lactamase assay (AID 624044; calls by dose curve; note: nearly all actives have a fitted effect of over 15% in size)
# Conditions: S16 rat Schwann cells, PMP22 element beta-lactamase FRET, 24 h; series mostly up to 38.3 µM
# In short: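 Beta-lactamase reporter under a PMP22 intronic regulatory element in stable S16 rat Schwann cells; 24 h compound exposure. 460 nm blue signal normalized between DMSO (0%) and potassium clavulanate, with 535 nm FRET tracking viability; curves classed by r2 and response.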
row,Compound,Potency
1,O=C1CCCCC1CN1CCCCC1 (stereo not drawn),inactive
2,CC1OC1P(=O)(O)O (stereo not drawn),inactive
3,O=c1[nH]cc(N(CCCl)CCCl)c(=O)[nH]1,inactive
4,O=C(OCCN1CCCCC1)C(O)(c1ccccc1)c1ccccc1,inactive
5,F/C(COc1ccc2c(c1)[nH]c1ccccc12)=C1/CN2CCC1CC2,inactive
6,CC(N)Cc1ccc(O)cc1 (stereo not drawn),inactive
7,COc1ccc2c3c1O[C@H]1C(=O)CC[C@H]4[C@@H](C2)N(C)CC[C@]314,inactive
8,O=C(CS(=O)C(c1ccccc1)c1ccccc1)NO (stereo not drawn),inactive
9,CN1CCCC(=C(c2cccs2)c2cccs2)C1,inactive
10,C[C@@H](Cc1ccccc1)NCCC(c1ccccc1)c1ccccc1,inactive
11,Clc1ccc(Cl)cc1,inactive
12,C[N+]1(C)CCCCC1COC(=O)C(O)(c1ccccc1)c1ccccc1 (stereo not drawn),inactive
13,CCC(=O)O[C@@](Cc1ccccc1)(c1ccccc1)[C@@H](C)CN(C)C,inactive
14,CCC(N)Cc1c[nH]c2ccccc12 (stereo not drawn),inactive
15,CC1CCC(C(C)C)C(OC(=O)c2ccccc2N)C1 (stereo not drawn),inactive
16,c1ccc2sc(SNC3CCCCC3)nc2c1,inactive
17,CCC(C)(S(=O)(=O)CC)S(=O)(=O)CC,inactive
18,CNC1(c2ccccc2Cl)CCCCC1=O (stereo not drawn),inactive
19,CN1C2CCC1CC(OC(c1ccccc1)c1ccc(Cl)cc1)C2 (stereo not drawn),inactive
20,CCC1C(C)=NN=C(c2ccc(OC)c(OC)c2)c2cc(OC)c(OC)cc21 (stereo not drawn),inactive
21,[N-]=[N+]=CC(=O)OCC(N)C(=O)O (stereo not drawn),inactive

# Biological target: Glutaminase kidney isoform, mitochondrial (Homo sapiens) (UniProt O94925)
# Assay: qHTS for Inhibitors of Glutaminase (GLS): LOPAC Validation (AID 624146); note: nearly all actives have a fitted effect of over 60% in size; note: potency is the fitted concentration of half-maximal effect
# Conditions: glutaminase enzyme activity inhibition; series mostly up to 46.1 µM
# In short: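 Two-point fluorescence kinetic (t0, 30 min RT) for hKGA; glutamate detected via glutamate oxidase–HRP–Amplex Red. Substrate: 1 mM L-glutamine solution; buffer 45 mM KH2PO4, pH 8.2.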
# Sequence of Glutaminase kidney isoform, mitochondrial (Homo sapiens) (O94925 whole entry, looked up, canonical isoform): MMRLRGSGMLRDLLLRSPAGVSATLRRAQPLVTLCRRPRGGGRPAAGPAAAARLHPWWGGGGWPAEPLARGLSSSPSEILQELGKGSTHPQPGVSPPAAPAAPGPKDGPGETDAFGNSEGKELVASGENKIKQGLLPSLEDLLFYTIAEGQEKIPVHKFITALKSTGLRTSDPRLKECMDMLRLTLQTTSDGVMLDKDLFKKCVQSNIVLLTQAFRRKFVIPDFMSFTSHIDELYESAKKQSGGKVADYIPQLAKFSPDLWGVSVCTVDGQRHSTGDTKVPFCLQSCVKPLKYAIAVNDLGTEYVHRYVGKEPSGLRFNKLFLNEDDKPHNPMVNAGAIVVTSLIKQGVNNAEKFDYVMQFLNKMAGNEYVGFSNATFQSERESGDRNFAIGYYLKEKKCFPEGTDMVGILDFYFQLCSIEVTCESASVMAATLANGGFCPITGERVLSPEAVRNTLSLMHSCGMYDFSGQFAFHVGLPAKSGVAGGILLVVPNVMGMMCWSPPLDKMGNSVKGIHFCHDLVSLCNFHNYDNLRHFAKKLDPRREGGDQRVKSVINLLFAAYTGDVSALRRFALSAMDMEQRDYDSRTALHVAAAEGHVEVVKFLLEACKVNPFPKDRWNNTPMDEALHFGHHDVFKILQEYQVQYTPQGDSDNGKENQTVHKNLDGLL
row,Compound,Potency
1,CNc1ccc2oc(C[C@H]3O[C@@]4(CC[C@H]3C)O[C@H]([C@H](C)C(=O)c3ccc[nH]3)[C@H](C)C[C@H]4C)nc2c1C(=O)O,3550 nM (active)
2,NC(CCCCCP(=O)(O)O)C(=O)O (stereo not drawn),inactive
3,N[C@@]1(C(=O)O)CC[C@@H](C(=O)O)C1,inactive
4,CC1OC1P(=O)(O)O (stereo not drawn),inactive
5,CC(N)Cc1c[nH]c2ccc(O)cc12 (stereo not drawn),794 nM (active)
6,NC(=O)c1cc(N2CC2)c([N+](=O)[O-])cc1[N+](=O)[O-],inactive
7,Clc1cc(I)cc(Cl)c1NC1=NCCN1,inactive
8,C#CCN[C@H](C)Cc1ccccc1,inactive
9,NC(C(=O)O)c1cc(=O)[nH]o1 (stereo not drawn),inactive
10,C[C@H](Cc1ccc2c(c1)OC(C(=O)O)(C(=O)O)O2)NC[C@H](O)c1cccc(Cl)c1,inactive
11,Cc1o[nH]c(=O)c1CC(N)C(=O)O (stereo not drawn),inactive
12,COc1ccc(OC)c(C(O)C(C)N)c1 (stereo not drawn),inactive
13,CC(C)NP(=O)(NC(C)C)OP(=O)(NC(C)C)NC(C)C,inactive
14,CN1CCc2cccc(Cl)c2CC1,inactive
15,C=CCN1C[C@@H](C)N([C@H](c2ccc(C(=O)N(CC)CC)cc2)c2cccc(OC)c2)C[C@@H]1C,inactive
16,CCCN(CCC)CCc1c[nH]c2ccc(C(N)=O)cc12,inactive
17,CCCN(CCC)C1CCc2cccc(O)c2C1 (stereo not drawn),inactive
18,CCCn1c(=O)c2[nH]c(C3CCCC3)nc2n(CCCOC(=O)c2ccc(S(=O)(=O)F)cc2)c1=O,inactive

# Tested on: not listed separately
# Assay: qHTS of Trypanosoma Brucei Inhibitors: LOPAC Validation (AID 624147)
# Conditions: purified enzyme assay, luminescence, 45 min; series mostly up to 57.5 µM
# In short: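 Glycolytic pyruvate kinase of T. brucei was incubated with substrate, test compound and 130 uM ADP for 45 minutes at room temperature. Luminescent Kinase-Glo Plus signal was measured after 10 minutes.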
row,Compound,Potency
1,CNc1ccc2oc(C[C@H]3O[C@@]4(CC[C@H]3C)O[C@H]([C@H](C)C(=O)c3ccc[nH]3)[C@H](C)C[C@H]4C)nc2c1C(=O)O,inactive
2,NC(CCCCCP(=O)(O)O)C(=O)O (stereo not drawn),inactive
3,N[C@@]1(C(=O)O)CC[C@@H](C(=O)O)C1,inactive
4,CC(N)Cc1c[nH]c2ccc(O)cc12 (stereo not drawn),inactive
5,NC(=O)c1cc(N2CC2)c([N+](=O)[O-])cc1[N+](=O)[O-],inactive
6,Clc1cc(I)cc(Cl)c1NC1=NCCN1,inactive
7,C#CCN[C@H](C)Cc1ccccc1,inactive
8,NC(C(=O)O)c1cc(=O)[nH]o1 (stereo not drawn),inactive
9,C[C@H](Cc1ccc2c(c1)OC(C(=O)O)(C(=O)O)O2)NC[C@H](O)c1cccc(Cl)c1,inactive
10,Cc1o[nH]c(=O)c1CC(N)C(=O)O (stereo not drawn),inactive
11,COc1ccc(OC)c(C(O)C(C)N)c1 (stereo not drawn),inactive
12,CC(C)NP(=O)(NC(C)C)OP(=O)(NC(C)C)NC(C)C,inactive
13,CN1CCc2cccc(Cl)c2CC1,inactive
14,C=CCN1C[C@@H](C)N([C@H](c2ccc(C(=O)N(CC)CC)cc2)c2cccc(OC)c2)C[C@@H]1C,inactive
15,CCCN(CCC)CCc1c[nH]c2ccc(C(N)=O)cc12,inactive
16,CCCN(CCC)C1CCc2cccc(O)c2C1 (stereo not drawn),inactive
17,CCCn1c(=O)c2[nH]c(C3CCCC3)nc2n(CCCOC(=O)c2ccc(S(=O)(=O)F)cc2)c1=O,inactive

# Biological target: Glucagon-like peptide 1 receptor (Homo sapiens) (UniProt P43220)
# Assay: qHTS of GLP-1 Receptor Agonists: LOPAC Validation (AID 624148);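 note: higher luminescence signal means agonism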
# Conditions: GLP-1R agonist cell assay; series mostly up to 46.1 µM
# In short: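 HEK293 cells stably co-expressing a cAMP-responsive luciferase reporter and a hypersensitive GLP-1R were plated 12 h at 37 °C and exposed to compounds for 4-6 hr at 37 °C, 5% CO2. Luminescence was read 12 min after adding detection reagent.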
# Sequence of Glucagon-like peptide 1 receptor (Homo sapiens) (P43220 whole entry, looked up): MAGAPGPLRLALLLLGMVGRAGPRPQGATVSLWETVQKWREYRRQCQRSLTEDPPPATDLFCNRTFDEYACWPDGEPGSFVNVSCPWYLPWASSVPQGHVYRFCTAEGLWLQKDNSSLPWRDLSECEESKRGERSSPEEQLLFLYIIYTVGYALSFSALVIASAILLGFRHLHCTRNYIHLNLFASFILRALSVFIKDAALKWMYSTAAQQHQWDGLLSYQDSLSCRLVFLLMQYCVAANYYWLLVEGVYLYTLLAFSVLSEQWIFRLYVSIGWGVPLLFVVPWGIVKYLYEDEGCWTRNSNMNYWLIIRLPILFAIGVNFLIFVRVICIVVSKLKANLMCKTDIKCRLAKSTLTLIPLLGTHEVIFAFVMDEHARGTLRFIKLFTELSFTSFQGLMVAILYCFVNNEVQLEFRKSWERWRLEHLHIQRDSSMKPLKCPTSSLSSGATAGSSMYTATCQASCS
row,Compound,outcome
1,CNc1ccc2oc(C[C@H]3O[C@@]4(CC[C@H]3C)O[C@H]([C@H](C)C(=O)c3ccc[nH]3)[C@H](C)C[C@H]4C)nc2c1C(=O)O,inactive
2,NC(CCCCCP(=O)(O)O)C(=O)O (stereo not drawn),inactive
3,N[C@@]1(C(=O)O)CC[C@@H](C(=O)O)C1,inactive
4,CC(N)Cc1c[nH]c2ccc(O)cc12 (stereo not drawn),inactive
5,NC(=O)c1cc(N2CC2)c([N+](=O)[O-])cc1[N+](=O)[O-],inactive
6,Clc1cc(I)cc(Cl)c1NC1=NCCN1,inactive
7,C#CCN[C@H](C)Cc1ccccc1,inactive
8,NC(C(=O)O)c1cc(=O)[nH]o1 (stereo not drawn),inactive
9,C[C@H](Cc1ccc2c(c1)OC(C(=O)O)(C(=O)O)O2)NC[C@H](O)c1cccc(Cl)c1,inactive
10,Cc1o[nH]c(=O)c1CC(N)C(=O)O (stereo not drawn),inactive
11,COc1ccc(OC)c(C(O)C(C)N)c1 (stereo not drawn),inactive
12,CC(C)NP(=O)(NC(C)C)OP(=O)(NC(C)C)NC(C)C,inactive
13,CN1CCc2cccc(Cl)c2CC1,inactive
14,C=CCN1C[C@@H](C)N([C@H](c2ccc(C(=O)N(CC)CC)cc2)c2cccc(OC)c2)C[C@@H]1C,inactive
15,CCCN(CCC)CCc1c[nH]c2ccc(C(N)=O)cc12,inactive
16,CCCN(CCC)C1CCc2cccc(O)c2C1 (stereo not drawn),inactive
17,CCCn1c(=O)c2[nH]c(C3CCCC3)nc2n(CCCOC(=O)c2ccc(S(=O)(=O)F)cc2)c1=O,inactive

# — PubChem BioAssay (NCATS)
